Test results: PubChem BioAssay (NCATS)
Results filed as inconclusive are left out. Activity calls are given as the source filed them. Calls come from the whole dose curve; as a rule, active = well fitted curve in the direction sought with a large enough effect; inconclusive = small, poorly fitted or top-dose-only effect, or another doubt; inactive = no such curve, though single readings can be large; an effect the other way counts as inactive or inconclusive.

Assays:
[1] = S16 Schwann cell viability assay (CellTiter-Glo assay) (AID 624031); conditions: S16 rat Schwann cells viability, 24 h; series mostly up to 57.5 µM;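 note: native untransfected S16 rat Schwann cells; cellular ATP luminescence as a viability measure; nearly all actives have a fitted effect of over 70% in size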
Procedure, shortened: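 Concentration-effect curves come from CellTiter-Glo luminescence of S16 rat Schwann cells after 24 h compound exposure. Each reading was normalized to DMSO wells (0%) and wells without cells, and curves were ranked by r2 and response magnitude.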

[2] = S16 Schwann cell PMP22 intronic element firefly luciferase assay (AID 624032); conditions: S16 rat Schwann cells, PMP22 element FLuc, 24 h; series mostly up to 57.5 µM; note: nearly all actives have a fitted effect of over 30% in size
Procedure, shortened: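 Luciferase reporter of PMP22 intronic-element expression in stably transfected S16 rat Schwann cells, read by ONE-Glo luminescence after 24 h compound exposure at 37 C. Activity scaled between DMSO (0%) and positive-control PTC124; concentration-effect curves quality-classified.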

[3] = tested on: 3D7; experiment: qHTS profiling for inhibitors of Plasmodium falciparum proliferation (AID 504749); note: nearly all actives have a fitted effect of over 60% in size; conditions: P. falciparum in erythrocytes, SYBR Green DNA, 72 h; series mostly up to 28.7 µM
Procedure, shortened: (§1)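 SYBR Green fluorescence of parasite DNA, read after lysis and overnight dark incubation, measured growth over 72 h in erythrocyte culture at 0.3% parasitemia and 2.5% hematocrit. Data normalised to DMSO and 0.29 uM artemisinin, with plate-drift correction.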

[4] = tested on: CP260; experiment: as above; conditions: P. falciparum in erythrocytes, SYBR Green DNA, 72 h; series mostly up to 28.7 µM
Procedure, shortened: as §1

[5] = tested on: CP286; experiment: as above; conditions: P. falciparum in erythrocytes, SYBR Green DNA, 72 h; series mostly up to 28.7 µM
Procedure, shortened: as §1

[6] = tested on: CP291; experiment: as above; conditions: P. falciparum in erythrocytes, SYBR Green DNA, 72 h; series mostly up to 28.7 µM
Procedure, shortened: as §1

[7] = tested on: CP297; experiment: as above; conditions: P. falciparum in erythrocytes, SYBR Green DNA, 72 h; series mostly up to 28.7 µM
Procedure, shortened: as §1

[8] = tested on: CP335; experiment: as above; conditions: P. falciparum in erythrocytes, SYBR Green DNA, 72 h; series mostly up to 28.7 µM
Procedure, shortened: as §1

[9] = tested on: DIV14; experiment: as above; conditions: P. falciparum in erythrocytes, SYBR Green DNA, 72 h; series mostly up to 28.7 µM
Procedure, shortened: as §1

[10] = tested on: GB4; experiment: as above; conditions: P. falciparum in erythrocytes, SYBR Green DNA, 72 h; series mostly up to 28.7 µM
Procedure, shortened: as §1

[11] = tested on: ATS95; experiment: as above; conditions: P. falciparum in erythrocytes, SYBR Green DNA, 72 h; series mostly up to 28.7 µM
Procedure, shortened: as §1

[12] = tested on: CP194; experiment: as above; conditions: P. falciparum in erythrocytes, SYBR Green DNA, 72 h; series mostly up to 28.7 µM
Procedure, shortened: as §1

[13] = molecular target: Pyruvate kinase PKM (Homo sapiens) (UniProt P14618); experiment: qHTS Assay for Inhibitors of Human Muscle Pyruvate Kinase (AID 958); conditions: purified human PKM enzyme activity; series mostly up to 57.5 µM
Pyruvate kinase PKM (Homo sapiens), sequence (P14618 whole entry, looked up): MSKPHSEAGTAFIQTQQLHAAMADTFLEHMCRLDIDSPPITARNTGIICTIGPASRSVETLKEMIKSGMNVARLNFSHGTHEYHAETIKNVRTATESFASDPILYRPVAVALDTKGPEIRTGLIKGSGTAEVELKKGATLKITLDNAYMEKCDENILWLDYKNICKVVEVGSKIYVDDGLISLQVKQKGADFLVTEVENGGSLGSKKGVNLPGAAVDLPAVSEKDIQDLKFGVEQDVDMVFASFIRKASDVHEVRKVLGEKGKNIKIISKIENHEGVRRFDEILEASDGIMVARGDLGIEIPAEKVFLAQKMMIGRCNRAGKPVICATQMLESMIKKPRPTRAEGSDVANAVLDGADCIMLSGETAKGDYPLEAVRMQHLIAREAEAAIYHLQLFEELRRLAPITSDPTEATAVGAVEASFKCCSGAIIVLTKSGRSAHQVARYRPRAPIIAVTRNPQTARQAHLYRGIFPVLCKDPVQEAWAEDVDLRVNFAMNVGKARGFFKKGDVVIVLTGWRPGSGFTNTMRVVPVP
Procedure, shortened: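 Enzyme was run at intermediate activity so both inhibitors and activators could be detected. ATP formed from ADP and PEP by 0.1 nM human PKM2 during a 1 h room-temperature incubation was quantified by coupled luciferase luminescence.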

[14] = molecular target: Pyruvate kinase (Leishmania mexicana) (UniProt Q27686); experiment: qHTS Validation Assay for Activators of Leishmania Mexicana Pyruvate Kinase (AID 959); conditions: purified L. mexicana pyruvate kinase, enzyme activity; series mostly up to 57.5 µM
Pyruvate kinase (Leishmania mexicana), sequence (Q27686 2-499 E452W): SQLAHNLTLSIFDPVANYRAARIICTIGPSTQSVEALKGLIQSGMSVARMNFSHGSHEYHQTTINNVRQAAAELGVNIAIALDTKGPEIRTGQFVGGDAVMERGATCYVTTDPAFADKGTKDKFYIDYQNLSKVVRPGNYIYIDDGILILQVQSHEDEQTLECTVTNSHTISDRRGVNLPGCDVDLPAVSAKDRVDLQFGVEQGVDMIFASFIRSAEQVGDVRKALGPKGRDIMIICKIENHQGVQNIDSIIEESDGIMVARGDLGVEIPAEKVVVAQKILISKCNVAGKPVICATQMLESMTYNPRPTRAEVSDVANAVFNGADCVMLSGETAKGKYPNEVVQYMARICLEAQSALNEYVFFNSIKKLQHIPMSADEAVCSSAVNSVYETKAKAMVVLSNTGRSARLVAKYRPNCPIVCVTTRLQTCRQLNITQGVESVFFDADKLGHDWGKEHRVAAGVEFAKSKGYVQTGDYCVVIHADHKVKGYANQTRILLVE
Procedure, shortened: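 Pyruvate kinase activity of E451W LmPYK (0.2 nM) was followed as ATP output after 1 h at room temperature with 0.5 mM PEP and 0.1 mM ADP, detected by PKLight luminescence.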

Measured: Potency

C[N+]1(C)[C@@H]2CC(OC(=O)[C@@H](CO)c3ccccc3)C[C@@H]1[C@H]1O[C@H]12 (stereo partly specified)
not listed: [11] | [12] | [13] | [14]
inactive: all other assays above

CC(=O)N1CCN(c2ccc(OC[C@@H]3CO[C@@](Cn4ccnc4)(c4ccc(Cl)cc4Cl)O3)cc2)CC1
inactive: [1] | [2] | [3] | [11] | [4] | [6] | [7]

C(=C/c1ccccc1)/CN1CCN(C(c2ccccc2)c2ccccc2)CC1
inactive: [11] | [12]

O=C1O/C(=C\Br)CC[C@@H]1c1cccc2ccccc12
inactive: [13]

N.N.N.N.N.N.N.N.N.N.N.N.N.N.O.O.[Ru].[Ru].[Ru]
inactive: [14]
